# Test results as given in PubChem BioAssay (Tox21).
# Where “and” joins values, the source holds several entries; their conditions need not be identical. Equal values may be shown once. Unmarked numbers belong to inactive results. Results filed as inconclusive are left out. Entries that show only a call come without a potency. Calls of active or inactive are those of the source. The call rests on the fitted dose curve; in most records, active means well fitted curve in the direction sought with a large enough effect in the repeat runs; inconclusive means weak or mixed curves; inactive means no such curve, though single readings can be large; an effect the other way counts as inactive or inconclusive.
# Assays:
# [1] = A CellTox Green Cytotoxicity Assay to monitor cytotoxicity in HEK293 cells - 32 hour (AID 1224881); further: nearly all actives have a fitted effect of over 40% in size; further: potency means the concentration at half of the fitted maximal effect
# How it was run: (§1)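 Seeding of HEK293 cells together with cytotoxicity dye preceded a 5 h incubation at 37 C/5% CO2. Test compounds in DMSO were then added and fluorescence monitored across 40 h.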
# [2] = A CellTox Green Cytotoxicity Assay to monitor cytotoxicity in HepG2 cells - 0 hour (AID 1224882); further: nearly all actives have a fitted effect of over 35% in size
# How it was run: (§2)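 Nonlytic assay: viable cells exclude the dye, so fluorescence scales with cell death. HepG2 at 600 cells/well, compounds added after 5 h, signal read across 40 h.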
# [3] = A CellTox Green Cytotoxicity Assay to monitor cytotoxicity in HepG2 cells - 32 hour (AID 1224883); further: nearly all actives have a fitted effect of over 50% in size; further: potency means the concentration at half of the fitted maximal effect
# How it was run: as §2
# [4] = A CellTox Green Cytotoxicity Assay to monitor cytotoxicity in HEK293 cells - 8 hour (AID 1224884); further: nearly all actives have a fitted effect of over 35% in size; further: potency means the concentration at half of the fitted maximal effect
# How it was run: as §1
# [5] = qHTS RealTime-Glo MT Cell Viability Assay in HepG2 cells - 16 hour (AID 1224885); further: nearly all actives have a fitted effect of over 50% in size; further: potency means the concentration at half of the fitted maximal effect
# How it was run: (§3)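 Viability was tracked continuously by NanoLuc luminescence from prosubstrate reduced by living HepG2 cells, at successive time points over 40 h of compound exposure. Cells with reagent were preincubated 5 h at 37 °C before compound addition.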
# [6] = qHTS RealTime-Glo MT Cell Viability Assay in HEK293 cells - 24 hour (AID 1224886); further: nearly all actives have a fitted effect of over 50% in size; further: potency means the concentration at half of the fitted maximal effect; on activity change, negative = cytotoxicity: top concentration of the series differs between compounds
# How it was run: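 Viability tracked continuously by luminescence as live cells reduce a prosubstrate for NanoLuc; HEK293 cells preincubated 5 h, compound-treated at 37 C, and read at 0, 8, 16, 24, 32 and 40 h.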
# [7] = qHTS RealTime-Glo MT Cell Viability Assay in HEK293 cells - 8 hour (AID 1224887); further: nearly all actives have a fitted effect of over 50% in size; further: potency means the concentration at half of the fitted maximal effect; on activity change, negative = cytotoxicity: top concentration of the series differs between compounds
# How it was run: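 Tox21 screen in HEK293 using RealTime-Glo MT chemistry, with cells and reagent co-dispensed. Luminescence proportional to viable cell number was captured at intervals during 40 h compound exposure at 37 C.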
# [8] = A CellTox Green Cytotoxicity Assay to monitor cytotoxicity in HEK293 cells - 16 hour (AID 1224888); further: nearly all actives have a fitted effect of over 35% in size; further: potency means the concentration at half of the fitted maximal effect
# How it was run: as §1
# [9] = qHTS RealTime-Glo MT Cell Viability Assay in HepG2 cells - 0 hour (AID 1224889); further: nearly all actives have a fitted effect of over 50% in size
# How it was run: as §3
# [10] = A CellTox Green Cytotoxicity Assay to monitor cytotoxicity in HepG2 cells - 8 hour (AID 1224890); further: nearly all actives have a fitted effect of over 45% in size; further: potency means the concentration at half of the fitted maximal effect
# How it was run: as §2
smiles,measurement,setting,value
CCCCCCCCCCOC(=O)c1ccccc1C(=O)OCCCCCCCC,Potency,[1],inactive
same,Potency,[2],inactive
same,Potency,[3],inactive
same,Potency,[4],inactive
same,Potency,[5],inactive
same,Potency,[6],inactive
same,Potency,[7],inactive
same,Potency,[8],inactive
same,Potency,[9],inactive
same,Potency,[10],inactive
Clc1ccnc(Cl)n1,Potency,[1],inactive
same,Potency,[2],inactive
same,Potency,[3],inactive
same,Potency,[4],inactive
same,Potency,[5],inactive
same,Potency,[6],inactive
same,Potency,[7],inactive
same,Potency,[8],inactive
same,Potency,[9],inactive
same,Potency,[10],inactive
CC(C)(C)C1CCC(=O)CC1,Potency,[1],inactive
same,Potency,[2],inactive
same,Potency,[3],inactive
same,Potency,[4],inactive
same,Potency,[5],inactive
same,Potency,[6],inactive
same,Potency,[7],inactive
same,Potency,[8],inactive
same,Potency,[9],inactive
same,Potency,[10],inactive
CC(C)(C)CC(C)(C)c1ccc(Nc2ccc(C(C)(C)CC(C)(C)C)cc2)cc1,cytotoxicity increase,[1],0.962% [at 6.97 µM]
same,cytotoxicity,[2],0.162% [at 6.97 µM]
same,cytotoxicity increase,[3],0.939% [at 6.97 µM]
same,cytotoxicity increase,[4],0.178% [at 6.97 µM]
same,"activity change, negative = cytotoxic",[5],0.171% [at 6.97 µM]
same,"activity change, negative = cytotoxicity",[6],3.98% [at 6.97 µM]
same,"activity change, negative = cytotoxicity",[7],-20.4% [at 6.97 µM]
same,activity change,[8],"5.08% [at 6.97 µM, stronger effect = higher value]"
same,"activity change, negative = cytotoxicity",[9],1.23% [at 6.97 µM]
same,cytotoxicity increase,[10],1.07% [at 6.97 µM]
O=[N+]([O-])c1ccc(F)c(Cl)c1,Potency,[1],inactive
same,Potency,[2],inactive
same,Potency,[3],inactive
same,Potency,[4],inactive
same,Potency,[5],inactive
same,Potency,[6],inactive
same,Potency,[7],inactive
same,Potency,[8],inactive
same,Potency,[9],inactive
same,Potency,[10],inactive
CN(C)C(=O)COC(=O)Cc1ccc(OC(=O)c2ccc(N=C(N)N)cc2)cc1,Potency,[1],inactive
same,Potency,[2],inactive
same,Potency,[3],inactive
same,Potency,[4],inactive
same,Potency,[5],inactive
same,Potency,[6],inactive
same,Potency,[7],inactive
same,Potency,[8],inactive
same,Potency,[9],inactive
same,Potency,[10],inactive
CC(C)(C)NSc1nc2ccccc2s1,Potency,[1],inactive
same,Potency,[2],inactive
same,Potency,[3],inactive
same,Potency,[4],inactive
same,Potency,[5],inactive
same,Potency,[6],inactive
same,Potency,[7],inactive
same,Potency,[8],inactive
same,Potency,[10],inactive
CCO[Si](OCC)(OCC)OCC,Potency,[1],inactive
same,Potency,[2],inactive
same,Potency,[3],inactive
same,Potency,[4],inactive
same,Potency,[5],inactive
same,Potency,[6],inactive
same,Potency,[7],inactive
same,Potency,[8],inactive
same,Potency,[9],inactive
same,Potency,[10],inactive
C=CCCC(=O)/C=C/C1C(C)=CCCC1(C)C (configuration not stated),Potency,[1],24.5 µM (active)
same,Potency,[2],inactive
same,Potency,[3],inactive
same,Potency,[4],inactive
same,Potency,[5],inactive
same,Potency,[6],inactive
same,Potency,[7],inactive
same,Potency,[9],inactive
same,Potency,[10],inactive
C=CCn1c(=O)n(CC=C)c(=O)n(CC=C)c1=O,Potency,[1],inactive
same,Potency,[2],inactive
same,Potency,[3],inactive
same,Potency,[4],inactive
same,Potency,[5],inactive
same,Potency,[6],inactive
same,Potency,[7],inactive
same,Potency,[8],inactive
same,Potency,[9],inactive
same,Potency,[10],inactive
O=C(O)c1cc(-c2ccc(F)cc2F)ccc1O,Potency,[1],inactive
same,Potency,[2],inactive
same,Potency,[3],inactive
same,Potency,[4],inactive
same,Potency,[5],inactive
same,Potency,[6],inactive
same,Potency,[7],inactive
same,Potency,[8],inactive
same,Potency,[10],inactive
CCCCCCCC,Potency,[1],inactive
same,Potency,[2],inactive
same,Potency,[3],inactive
same,Potency,[4],inactive
same,Potency,[5],inactive
same,Potency,[6],inactive
same,Potency,[7],inactive
same,Potency,[8],inactive
same,Potency,[9],inactive
same,Potency,[10],inactive
Cc1c(C)c2c(c(C)c1O)CC[C@@](C)(CCC[C@H](C)CCC[C@H](C)CCCC(C)C)O2,Potency,[1],inactive
same,Potency,[2],inactive
same,Potency,[3],inactive
same,Potency,[4],inactive
same,Potency,[5],inactive
same,Potency,[6],inactive
same,Potency,[7],inactive
same,Potency,[8],inactive
same,Potency,[9],inactive
same,Potency,[10],inactive
O=c1oc2cc(O)ccc2c2oc3cc(O)ccc3c12,Potency,[1],inactive
same,Potency,[2],inactive
same,Potency,[3],inactive
same,Potency,[4],inactive
same,Potency,[5],inactive
same,Potency,[6],21 µM (active)
same,Potency,[7],16.7 µM (active)
same,Potency,[8],inactive
same,Potency,[9],inactive
same,Potency,[10],inactive
Cc1cc(C(C#N)c2ccc(Cl)cc2)c(Cl)cc1NC(=O)c1cc(I)cc(I)c1O (configuration not stated),Potency,[1],inactive
same,Potency,[2],inactive
same,Potency,[3],inactive
same,Potency,[4],inactive
same,Potency,[5],inactive
same,Potency,[6],inactive
same,Potency,[7],inactive
same,Potency,[8],inactive
same,Potency,[10],inactive
Cc1ccc(C(C)C)cc2c(C)ccc1-2,Potency,[1],inactive
same,Potency,[2],inactive
same,Potency,[3],inactive
same,Potency,[4],inactive
same,Potency,[5],inactive
same,Potency,[6],inactive
same,Potency,[7],inactive
same,Potency,[8],inactive
same,Potency,[10],inactive
CCCCCCCCCCCCCCCC[N+](C)(C)CC,Potency,[1],39 µM (active) and 21.3 µM (active)
same,Potency,[2],inactive
same,Potency,[3],17.4 µM (active) and 19 µM (active)
same,Potency,[4],55.1 µM (active) and 23.9 µM (active)
same,Potency,[5],49.1 µM (active) and 23.9 µM (active)
same,Potency,[6],8.74 µM (active) and 4.77 µM (active)
same,Potency,[7],21.9 µM (active)
same,Potency,[8],55.1 µM (active)
same,Potency,[9],inactive
same,Potency,[10],55.1 µM (active) and 19 µM (active)
COC(=O)c1ccccc1C,Potency,[1],inactive
same,Potency,[2],inactive
same,Potency,[3],inactive
same,Potency,[4],inactive
same,Potency,[5],inactive
same,Potency,[6],inactive
same,Potency,[7],inactive
same,Potency,[8],inactive
same,Potency,[10],inactive
Cc1c(C)c2c(c(C)c1OC(=O)c1cccnc1)CC[C@@](C)(CCC[C@H](C)CCC[C@H](C)CCCC(C)C)O2,Potency,[1],inactive
same,Potency,[2],inactive
same,Potency,[3],inactive
same,Potency,[4],inactive
same,Potency,[6],inactive
same,Potency,[7],inactive
same,Potency,[8],inactive
same,Potency,[9],inactive
same,Potency,[10],inactive
O=C(O)c1cc(N=Nc2ccc([N+](=O)[O-])cc2)ccc1O,Potency,[1],inactive
same,Potency,[2],inactive
same,Potency,[3],inactive
same,Potency,[4],inactive
same,Potency,[5],inactive
same,Potency,[6],inactive
same,Potency,[8],inactive
same,Potency,[9],inactive
same,Potency,[10],inactive
